# Measurements from the OligoGym collection.
# Target: TNFAIP6
# Assay: pooled miR-30 sensor sort-seq; sequence = guide strand
# Conditions: shRNA
# Also: reference of the scale not given here.
row,Sequence,sensor-assay potency score (higher = more potent)
1,TATTTCAACATAATCAGCCAAG,-1.38
2,TTATCTTCGTACTCATTTGGGA,-0.091
3,TAAAAATTTGCTTTGGATCTGT,0.758
4,TTGAGTGTCTTCCCATAGCAAG,-1.58
5,TGAAGCATCACTTAGAAACTTC,0.148
6,TACTTGAGTCTAATGTGCCAGT,-0.543
7,TATCTTCGTACTCATTTGGGAA,-0.842
8,TTCCAGTAGAAGTAGTACTTGT,-0.0924
9,TTCTCTGTGGTACACACCGGCT,-1.32
10,TAGTACTTGTATTTTTTCCTTG,-0.262

# Target: TNFRSF10A
# Assay: as above
# Conditions: shRNA
row,Sequence,sensor-assay potency score (higher = more potent)
1,AAACTTGTCAAAGAACAGCATC,-1.04
2,TGTATTAACTCCTAACACCTAA,-0.808
3,TTTCGTGAGGTCCAGCTGCCTC,-0.987
4,TTGCATACAAGGCATCCCCTGG,-0.804
5,TTCTTTGTGGACACACTCGATG,-0.86
6,TTAACTCCTAACACCTAAGAGG,-0.905
7,TCTTCTAAGTAGATGAACTTTC,-0.791
8,TTGAAGGTCTTGTGGACCCGGA,0.23
9,TCTAAGTAGATGAACTTTCCAG,-0.118
10,TTGATGGTTGCAGCTGAGCTAG,-1.28
11,TTGATCATGAAGTTTGATGGTT,0.371

# Target: TNIP2
# Assay: as above
# Conditions: shRNA
row,Sequence,sensor-assay potency score (higher = more potent)
1,TTTCTCTTCCAACTGTCTGTTG,-0.51
2,TTCTCTTCCAACTGTCTGTTGA,0.202
3,TTTATTTTCTCTTCCAACTGTC,0.553
4,TATTCCATAGAACAGGATGGGG,-0.938
5,TAACAGTCGATTTTCTTCCTGC,0.411
6,TTTTCTCTTCCAACTGTCTGTT,-0.371
7,TTCAACGTGAGTCACCTTCTGT,-0.171
8,TTGAATCCTACTTTGAGCCCGT,0.603
9,TTGCTCGTCACTGAAGCACTGC,0.0739
10,TTCTGACATGAAGTCATCCTTG,-0.577
11,TCCAACTGTCTGTTGAGCCGGG,-0.18
12,TTCTTCTAGTCGCTCAGTCAGC,-0.848

# Target: TNK1
# Assay: as above
# Conditions: shRNA
row,Sequence,sensor-assay potency score (higher = more potent)
1,TTTGCCTTCTTTCTGTCTCCAT,-0.221
2,TTGCCTTCTTTCTGTCTCCATC,-1.2
3,TAGACTTAGGCCCAGAACGTAG,-0.86
4,TCTCATAATCCATACTACCAGC,-1.03
5,TACAAAGTCGAAGTGCTCTGGC,0.534
6,TTTGAAGGTGCGACCATTCTGG,0.416
7,TTCAGAGCTTCGGACAGTCTGC,-0.64
